About 8,800 targets were measured; listed, in parts, are those with a hit and a random draw of the rest. About 0.5% of all pairs of compound and target were hits. Values without a mark were called inactive.

UniProt Q9Y2V0, sequence (Q9Y2V0 whole entry, looked up): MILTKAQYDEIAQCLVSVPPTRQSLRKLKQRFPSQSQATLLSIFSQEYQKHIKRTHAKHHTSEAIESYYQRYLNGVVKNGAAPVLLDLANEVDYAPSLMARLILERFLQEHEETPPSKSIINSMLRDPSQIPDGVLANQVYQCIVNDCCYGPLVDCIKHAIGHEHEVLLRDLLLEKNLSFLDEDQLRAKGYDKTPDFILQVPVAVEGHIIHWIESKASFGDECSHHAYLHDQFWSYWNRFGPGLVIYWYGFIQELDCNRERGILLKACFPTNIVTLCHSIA
UniProt Q14692, sequence (Q14692 whole entry, looked up): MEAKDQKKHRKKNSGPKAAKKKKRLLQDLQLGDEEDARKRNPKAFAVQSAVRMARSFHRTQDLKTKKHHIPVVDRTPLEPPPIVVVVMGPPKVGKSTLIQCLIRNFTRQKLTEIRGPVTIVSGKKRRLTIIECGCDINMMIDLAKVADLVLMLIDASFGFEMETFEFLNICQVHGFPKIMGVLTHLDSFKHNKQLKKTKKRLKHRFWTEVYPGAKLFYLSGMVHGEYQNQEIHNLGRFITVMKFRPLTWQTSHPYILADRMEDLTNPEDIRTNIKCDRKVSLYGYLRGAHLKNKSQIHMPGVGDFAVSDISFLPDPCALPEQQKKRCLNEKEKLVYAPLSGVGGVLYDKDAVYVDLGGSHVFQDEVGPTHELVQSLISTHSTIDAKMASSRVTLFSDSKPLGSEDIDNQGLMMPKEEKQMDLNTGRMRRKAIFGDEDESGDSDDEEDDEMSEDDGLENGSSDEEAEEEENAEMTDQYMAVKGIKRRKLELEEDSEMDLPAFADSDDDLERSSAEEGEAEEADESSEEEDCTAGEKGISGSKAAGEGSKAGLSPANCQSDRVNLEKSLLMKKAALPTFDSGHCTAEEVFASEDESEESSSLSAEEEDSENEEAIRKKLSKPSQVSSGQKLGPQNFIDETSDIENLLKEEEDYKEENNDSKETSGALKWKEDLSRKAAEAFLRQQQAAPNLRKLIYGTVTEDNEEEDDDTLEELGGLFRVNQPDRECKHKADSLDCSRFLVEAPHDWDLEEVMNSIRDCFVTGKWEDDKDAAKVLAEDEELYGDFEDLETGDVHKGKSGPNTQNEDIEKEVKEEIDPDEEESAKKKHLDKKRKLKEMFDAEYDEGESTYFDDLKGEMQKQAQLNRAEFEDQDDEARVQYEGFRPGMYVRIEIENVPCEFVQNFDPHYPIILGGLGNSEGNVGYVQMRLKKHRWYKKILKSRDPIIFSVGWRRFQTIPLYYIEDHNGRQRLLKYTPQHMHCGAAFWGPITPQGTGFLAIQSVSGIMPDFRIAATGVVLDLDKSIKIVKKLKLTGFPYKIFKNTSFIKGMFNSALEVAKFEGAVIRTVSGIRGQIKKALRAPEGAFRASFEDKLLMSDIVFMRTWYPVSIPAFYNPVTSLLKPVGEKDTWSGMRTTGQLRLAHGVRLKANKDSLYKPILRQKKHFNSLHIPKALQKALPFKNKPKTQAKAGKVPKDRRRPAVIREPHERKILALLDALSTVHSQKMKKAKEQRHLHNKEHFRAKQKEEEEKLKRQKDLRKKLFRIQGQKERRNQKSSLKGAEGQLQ
UniProt Q13042, sequence (Q13042 whole entry, looked up): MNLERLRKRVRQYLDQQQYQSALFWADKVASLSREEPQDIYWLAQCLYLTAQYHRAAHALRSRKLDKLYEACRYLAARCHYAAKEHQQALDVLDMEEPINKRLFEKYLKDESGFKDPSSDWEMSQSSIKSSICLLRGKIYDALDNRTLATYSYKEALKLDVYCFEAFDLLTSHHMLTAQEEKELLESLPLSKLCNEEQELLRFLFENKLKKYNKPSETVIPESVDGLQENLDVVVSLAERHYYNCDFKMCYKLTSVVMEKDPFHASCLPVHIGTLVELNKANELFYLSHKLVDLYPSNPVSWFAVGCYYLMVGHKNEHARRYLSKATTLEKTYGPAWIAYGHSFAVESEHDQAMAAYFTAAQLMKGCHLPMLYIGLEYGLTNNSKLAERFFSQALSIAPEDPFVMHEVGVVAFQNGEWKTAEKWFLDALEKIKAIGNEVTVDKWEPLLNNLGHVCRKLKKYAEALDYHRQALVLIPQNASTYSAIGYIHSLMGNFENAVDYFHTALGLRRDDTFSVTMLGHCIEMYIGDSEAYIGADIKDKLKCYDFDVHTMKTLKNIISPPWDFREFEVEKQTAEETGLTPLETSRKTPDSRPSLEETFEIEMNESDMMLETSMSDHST
UniProt Q8N5S9, sequence (Q8N5S9 whole entry, looked up): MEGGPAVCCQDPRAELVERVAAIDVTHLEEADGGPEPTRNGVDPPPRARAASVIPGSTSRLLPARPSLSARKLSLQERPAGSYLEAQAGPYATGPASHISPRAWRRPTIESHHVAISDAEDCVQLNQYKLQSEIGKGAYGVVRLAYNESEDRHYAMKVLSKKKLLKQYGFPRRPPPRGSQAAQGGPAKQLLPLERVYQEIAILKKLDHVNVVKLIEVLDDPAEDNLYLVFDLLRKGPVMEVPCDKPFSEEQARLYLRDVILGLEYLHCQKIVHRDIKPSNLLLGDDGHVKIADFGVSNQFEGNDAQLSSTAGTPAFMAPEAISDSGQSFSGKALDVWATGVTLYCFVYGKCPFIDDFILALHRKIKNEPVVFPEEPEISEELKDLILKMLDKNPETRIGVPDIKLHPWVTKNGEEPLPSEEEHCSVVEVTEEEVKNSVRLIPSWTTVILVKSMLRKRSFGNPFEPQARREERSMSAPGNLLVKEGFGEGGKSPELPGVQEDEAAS
UniProt Q12981, sequence (Q12981 whole entry, looked up): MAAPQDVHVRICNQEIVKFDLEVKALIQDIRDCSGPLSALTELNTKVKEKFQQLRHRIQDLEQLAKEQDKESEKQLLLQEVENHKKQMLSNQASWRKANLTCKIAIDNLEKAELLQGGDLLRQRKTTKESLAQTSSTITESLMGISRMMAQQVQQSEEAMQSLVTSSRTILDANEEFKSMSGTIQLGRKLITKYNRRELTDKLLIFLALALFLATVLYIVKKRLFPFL
UniProt O75081, sequence (O75081 whole entry, looked up): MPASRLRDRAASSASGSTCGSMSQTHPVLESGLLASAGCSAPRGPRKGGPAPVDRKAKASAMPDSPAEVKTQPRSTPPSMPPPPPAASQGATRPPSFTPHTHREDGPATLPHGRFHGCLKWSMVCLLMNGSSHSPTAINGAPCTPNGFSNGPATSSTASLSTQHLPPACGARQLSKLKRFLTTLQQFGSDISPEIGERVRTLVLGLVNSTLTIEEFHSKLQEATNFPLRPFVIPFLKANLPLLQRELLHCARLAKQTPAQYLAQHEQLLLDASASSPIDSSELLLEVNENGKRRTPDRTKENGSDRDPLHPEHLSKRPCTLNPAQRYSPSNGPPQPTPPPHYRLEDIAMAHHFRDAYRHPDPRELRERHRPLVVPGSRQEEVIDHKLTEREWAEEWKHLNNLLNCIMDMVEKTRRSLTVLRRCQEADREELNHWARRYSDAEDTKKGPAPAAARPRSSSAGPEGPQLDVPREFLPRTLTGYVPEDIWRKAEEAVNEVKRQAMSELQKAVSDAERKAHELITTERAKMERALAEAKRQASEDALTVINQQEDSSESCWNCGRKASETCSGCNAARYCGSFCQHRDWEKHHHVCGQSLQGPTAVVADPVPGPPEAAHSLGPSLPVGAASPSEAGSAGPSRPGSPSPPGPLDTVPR
UniProt Q8N7R7, sequence (Q8N7R7 whole entry, looked up): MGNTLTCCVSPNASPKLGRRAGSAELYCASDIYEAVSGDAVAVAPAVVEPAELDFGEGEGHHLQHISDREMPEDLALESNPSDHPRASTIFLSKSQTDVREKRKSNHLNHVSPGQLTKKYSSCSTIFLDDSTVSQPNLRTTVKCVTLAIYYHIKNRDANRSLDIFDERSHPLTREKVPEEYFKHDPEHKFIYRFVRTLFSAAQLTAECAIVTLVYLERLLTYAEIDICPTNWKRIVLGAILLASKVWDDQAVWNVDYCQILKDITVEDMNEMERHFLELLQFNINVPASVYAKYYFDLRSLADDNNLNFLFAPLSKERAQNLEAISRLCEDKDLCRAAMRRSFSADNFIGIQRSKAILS
UniProt O95260, sequence (O95260 whole entry, looked up): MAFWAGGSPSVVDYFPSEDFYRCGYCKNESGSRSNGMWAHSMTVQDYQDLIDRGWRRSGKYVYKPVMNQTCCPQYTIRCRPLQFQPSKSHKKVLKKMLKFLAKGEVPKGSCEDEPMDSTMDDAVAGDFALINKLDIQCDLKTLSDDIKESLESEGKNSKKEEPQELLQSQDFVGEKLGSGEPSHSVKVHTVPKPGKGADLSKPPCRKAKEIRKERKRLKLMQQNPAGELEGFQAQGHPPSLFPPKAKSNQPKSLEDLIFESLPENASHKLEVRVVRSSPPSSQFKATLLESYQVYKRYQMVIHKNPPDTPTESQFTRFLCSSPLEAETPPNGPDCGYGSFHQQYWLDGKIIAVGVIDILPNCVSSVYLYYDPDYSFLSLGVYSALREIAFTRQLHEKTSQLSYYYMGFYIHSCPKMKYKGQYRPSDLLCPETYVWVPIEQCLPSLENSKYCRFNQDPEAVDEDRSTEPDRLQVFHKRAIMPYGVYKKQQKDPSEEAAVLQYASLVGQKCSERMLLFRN
UniProt P22676, sequence (P22676 whole entry, looked up): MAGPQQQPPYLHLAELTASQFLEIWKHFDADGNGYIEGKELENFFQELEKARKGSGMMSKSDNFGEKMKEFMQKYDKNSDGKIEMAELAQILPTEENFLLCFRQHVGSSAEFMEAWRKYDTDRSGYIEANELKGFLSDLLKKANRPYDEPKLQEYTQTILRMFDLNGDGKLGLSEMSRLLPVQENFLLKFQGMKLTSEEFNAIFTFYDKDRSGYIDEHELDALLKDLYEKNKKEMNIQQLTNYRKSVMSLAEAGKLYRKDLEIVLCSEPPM
UniProt P42574, sequence (P42574 whole entry, looked up): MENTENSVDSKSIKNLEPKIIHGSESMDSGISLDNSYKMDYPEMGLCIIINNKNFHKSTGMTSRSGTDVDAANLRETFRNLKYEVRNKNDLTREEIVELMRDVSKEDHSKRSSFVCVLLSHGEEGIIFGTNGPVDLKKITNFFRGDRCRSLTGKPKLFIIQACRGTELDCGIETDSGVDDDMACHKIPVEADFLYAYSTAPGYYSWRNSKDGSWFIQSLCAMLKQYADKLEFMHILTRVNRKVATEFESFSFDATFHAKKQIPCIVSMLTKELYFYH

Compound in the first test: CN1CCN(CCOc2cc(OC3CCOCC3)c3c(Nc4c(Cl)ccc5c4OCO5)ncnc3c2)CC1 [saracatinib]
Put plainly: log2 fold change, soluble protein after heating vs DMSO (PISA); higher = thermal stabilisation; K562 lysate, 10 uM; active = over 0.2 and 3.5 SD of the protein, either way, in both replicates (recomputed). Put shortly: (§1)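 Log-two fold change in thermal stability relative to solvent controls is reported from duplicates. For each sample, crude K562 extract from dounce-homogenised pellets in PBS pH 7.4 with 1 mM MgCl2, at 1 mg/mL protein, was treated with 10 μM compound for 30 min. Aliquots heated for 3 min across 48°C-58°C were pooled, brought to 0.5% NP-40 at 4°C and cleared at 21,000xg for 90 min. The supernatant was quantified by TMTpro 16plex LC-MS/MS with channel sums equalised.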
As for CARD9 (UniProt Q9H257), the log2 fold change is 0.014.

Consider ATG13 isoform 2 (UniProt O75143), for which the log2 fold change is 0.005.

On to CCDC25 (UniProt Q86WR0), for which the log2 fold change is 0.007.

Take CCPG1 isoform 5 (UniProt Q9ULG6): the log2 fold change is 0.049.

As for BRAF (UniProt P15056), the log2 fold change was 0.017.

CALB2 (UniProt P22676): the log2 fold change is -0.008.

With CES2 isoform 4 (UniProt O00748), the log2 fold change is -0.001.

Consider CCDC47 (UniProt Q96A33), for which the log2 fold change was -0.003.

Regarding CCNB2 (UniProt O95067), the log2 fold change was 0.038.

As for ATP2B4 (UniProt P23634), the log2 fold change is 0.024.

As for CDKN1C (UniProt P49918), the log2 fold change was -0.14.

Turning to ATAD3B (UniProt Q5T9A4), the log2 fold change was -0.018.

CEP76 (UniProt Q8TAP6): the log2 fold change is 0.047.

CDK13 (UniProt Q14004): the log2 fold change was 0.074.

As to C2CD5 isoform 3 (UniProt Q86YS7), the log2 fold change is 0.058.

As for CDAN1 (UniProt Q8IWY9), the log2 fold change is 0.002.

In the case of ATRIP (UniProt Q8WXE1), the log2 fold change was 0.048.

As for CAMK2G isoform 8 (UniProt Q13555), the log2 fold change is 0.086.

As to CDC16 (UniProt Q13042), the log2 fold change is -0.005.

In the case of CDC7 (UniProt O00311), the log2 fold change was 0.004.

As for BNIP1 (UniProt Q12981), the log2 fold change was 0.032.

As to CAD (UniProt P27708), the log2 fold change was -0.004.

On to CFDP1 (UniProt Q9UEE9), for which the log2 fold change is -0.007.

Take C15orf41 (UniProt Q9Y2V0): the log2 fold change is -0.018.

Regarding CDC123 (UniProt O75794), the log2 fold change is 0.012.

Consider BMS1 (UniProt Q14692), for which the log2 fold change was -0.004.

With CCNA2 (UniProt P20248), the log2 fold change was 0.001.

As for ATE1 isoform 2 (UniProt O95260), the log2 fold change is 0.006.

Regarding BPHL (UniProt Q86WA6), the log2 fold change was -0.058.

For ATR (UniProt Q13535), the log2 fold change is 0.018.

Regarding BORCS5 (UniProt Q969J3), the log2 fold change was 0.013.

As for CCNYL1 (UniProt Q8N7R7), the log2 fold change is 0.051.

On to CBFA2T3 (UniProt O75081), for which the log2 fold change is 0.021.

In the case of ATG7 (UniProt O95352), the log2 fold change was -0.003.

Take CAMKK2 (UniProt Q96RR4): the log2 fold change was -0.017.

Consider C19orf54 (UniProt Q5BKX5), for which the log2 fold change is -0.027.

Consider ATXN2 (UniProt Q99700), for which the log2 fold change is -0.014.

Consider CASP3 (UniProt P42574), for which the log2 fold change is -0.036.

Consider CAMKK1 isoform 2 (UniProt Q8N5S9), for which the log2 fold change is -0.063.

Compound in a further test: CN1CCN(c2nc(C3=C(c4c[nH]c5ccccc45)C(=O)NC3=O)c3ccccc3n2)CC1 [sotrastaurin]
Described as above. In a few lines:
as §1
Consider CARD9 (UniProt Q9H257), for which the log2 fold change was -0.01.

Regarding ATG13 isoform 2 (UniProt O75143), the log2 fold change was 0.053.

As to CCDC25 (UniProt Q86WR0), the log2 fold change is -0.009.

As for CCPG1 isoform 5 (UniProt Q9ULG6), the log2 fold change was 0.051.

In the case of BRAF (UniProt P15056), the log2 fold change was -0.025.

As to CALB2 (UniProt P22676), the log2 fold change is -0.061.

For the target CES2 isoform 4 (UniProt O00748), the log2 fold change is -0.017.

In the case of CCDC47 (UniProt Q96A33), the log2 fold change was 0.007.

Turning to CCNB2 (UniProt O95067), the log2 fold change is 0.078.

Regarding ATP2B4 (UniProt P23634), the log2 fold change is 0.009.

In the case of CDKN1C (UniProt P49918), the log2 fold change was -0.054.

For the target ATAD3B (UniProt Q5T9A4), the log2 fold change was -0.013.

For the target CEP76 (UniProt Q8TAP6), the log2 fold change was 0.085.

For CDK13 (UniProt Q14004), the log2 fold change is -0.036.

For C2CD5 isoform 3 (UniProt Q86YS7), the log2 fold change was -0.023.

In the case of CDAN1 (UniProt Q8IWY9), the log2 fold change was -0.005.

On to ATRIP (UniProt Q8WXE1), for which the log2 fold change was 0.002.

With CAMK2G isoform 8 (UniProt Q13555), the log2 fold change is 0.345 (active).

Consider CDC16 (UniProt Q13042), for which the log2 fold change is 0.02.

Consider CDC7 (UniProt O00311), for which the log2 fold change was 0.036.

As for BNIP1 (UniProt Q12981), the log2 fold change was 0.006.

Take CAD (UniProt P27708): the log2 fold change is 0.003.

Take CFDP1 (UniProt Q9UEE9): the log2 fold change is 0.024.

On to C15orf41 (UniProt Q9Y2V0), for which the log2 fold change is -0.016.

Regarding CDC123 (UniProt O75794), the log2 fold change was 0.013.

As for BMS1 (UniProt Q14692), the log2 fold change was 0.005.

CCNA2 (UniProt P20248): the log2 fold change was 0.

Turning to ATE1 isoform 2 (UniProt O95260), the log2 fold change is -0.016.

Turning to BPHL (UniProt Q86WA6), the log2 fold change was 0.084.

For the target ATR (UniProt Q13535), the log2 fold change is 0.081.

Regarding BORCS5 (UniProt Q969J3), the log2 fold change is 0.017.

On to CCNYL1 (UniProt Q8N7R7), for which the log2 fold change is 0.034.

Take CBFA2T3 (UniProt O75081): the log2 fold change was 0.015.

As to ATG7 (UniProt O95352), the log2 fold change is 0.037.

In the case of CAMKK2 (UniProt Q96RR4), the log2 fold change was 0.069.

As for C19orf54 (UniProt Q5BKX5), the log2 fold change was -0.027.

As for ATXN2 (UniProt Q99700), the log2 fold change was 0.052.

With CASP3 (UniProt P42574), the log2 fold change is -0.013.

On to CAMKK1 isoform 2 (UniProt Q8N5S9), for which the log2 fold change is -0.013.
